Measurements as given in PubChem BioAssay AID485347 (National Center for Advancing Translational Sciences (NCATS), 2010).
The whole screen tested about 340,000 compounds, of which about 1,200 (0.35%) were called active. For the sample, actives were picked, then their nearest neighbours and some compounds at random. Unmarked numbers belong to inactive results.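 How the source made its calls: active means potentiation over 3 SD above the plate norm (cut at about 30% in these data); inactive means the rest.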

Target: D(2) dopamine receptor (Homo sapiens) (UniProt P14416)
Sequence (P14416 whole entry, looked up): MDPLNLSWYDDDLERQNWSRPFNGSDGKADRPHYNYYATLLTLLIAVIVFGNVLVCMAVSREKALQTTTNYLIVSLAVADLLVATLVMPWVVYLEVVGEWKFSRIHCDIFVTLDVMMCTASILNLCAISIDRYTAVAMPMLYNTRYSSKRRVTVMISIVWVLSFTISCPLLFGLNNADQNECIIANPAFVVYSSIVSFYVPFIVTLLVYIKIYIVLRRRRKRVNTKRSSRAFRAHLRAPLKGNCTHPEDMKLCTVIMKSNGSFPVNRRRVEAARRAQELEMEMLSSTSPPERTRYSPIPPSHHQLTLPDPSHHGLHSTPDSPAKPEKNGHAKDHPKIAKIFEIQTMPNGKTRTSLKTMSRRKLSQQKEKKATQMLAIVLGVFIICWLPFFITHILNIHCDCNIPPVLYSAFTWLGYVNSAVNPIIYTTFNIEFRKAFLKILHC
Test: HTS Assay for Positive Allosteric Modulators of the Human D2 Dopamine Receptor: Primary Screen for Potentiators; further: 0% is about no effect
Settings: HEK293 T-REx D2, calcium flux, EC20 dopamine potentiation; at 10 µM; active compounds read high
Outline: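 Primary screen. Calcium kinetics in induced HEK293 T-REx D2 cells: compound pre-addition 180 s, EC20 dopamine, 180 s more.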

| SMILES | potentiation |
| --- | --- |
| Cc1ccc(CNC(=O)C2CC(=O)N(C3CCCCCCC3)C2)cc1 (stereo not drawn) | 7.03% |
| NS(=O)(=O)c1cccc(NC(=O)CC23CC4CC(CC(Br)(C4)C2)C3)c1 | 38.8% (active) |
| COc1ccccc1NC(=O)CSC1=Nc2ccccc2C2=NC(CC(=O)NCc3cccs3)C(=O)N12 (stereo not drawn) | -7.55% |
| Cc1cc(O)c(C(c2ccccc2)N2CCN(c3ccccc3F)CC2)c(=O)n1Cc1ccco1 (stereo not drawn) | -21.6% |
| Nc1nc(NCCCN2CCOCC2)nc(Nc2ccccc2)c1[N+](=O)[O-] | -1.17% |
| Cc1cccc(NC(=O)c2ccc3nc(C(C)C)oc3c2)c1C | -11.3% |
| COc1ccccc1N1CCN(c2ccc(=O)n(CC(=O)NCc3ccc(OC(C)C)cc3)n2)CC1 | -2.29% |
| C=CCN1C(=O)C2(OCCCO2)c2cccc(Cl)c21 | 9.19% |
| CC(C)(C)C(=O)CCN1C(=O)C2(OCCO2)c2ccccc21 | 31.3% (active) |
| COc1ccccc1NC(=O)c1oc2ccccc2c1NC(=O)C(C)C | -4.17% |
| CCOC(=O)c1ccccc1NC(=O)CCc1c(C)nc2c(c1C)c(=O)n(C)c(=O)n2C | -0.581% |
| COc1cccc(CNC(=O)c2ccc3c(Cl)c4c(nc3c2)CCCC4)c1 | -3.62% |
| CC1CCN(c2nc3c(c(=O)[nH]c(=O)n3C)n2CCCc2ccccc2)CC1 | 45% (active) |
| COc1cccc(Cn2c(SCc3ccc(C(=O)N4CCCCC4)cc3)nc3ccncc32)c1 | 0.981% |
| CCc1ccc(NS(=O)(=O)c2ccc3[nH]cc(C(=O)NCCc4cccc(C)c4)c(=O)c3c2)cc1 | -7.11% |
| CCn1c(SCC(=O)N(C)C2CCS(=O)(=O)C2)nnc1-c1cccs1 (stereo not drawn) | 43.3% (active) |
| CC(c1ccccc1)n1c(NCCCn2ccnc2)nc2c1c(=O)[nH]c(=O)n2C (stereo not drawn) | -8.07% |
| O=C(Cn1cc(SCc2cccc(Cl)c2)c2ccccc21)N1CCCCC1 | 1.4% |
| COc1ccc(-n2ccn(CC(=O)Nc3ccc(C)c(C)c3)c(=O)c2=O)cc1OC | 6.27% |
| Cc1ccc(-c2nn(CCC(=O)Nc3ccc(Cl)c(Cl)c3)c(=O)c3ccccc23)cc1 | -14.9% |
| CCOC(=O)N1CCC(NC(=O)CCc2ccccc2)CC1 | -4.2% |
| Cn1c(=O)[nH]c(=O)c2c1nc(NCCCn1ccnc1)n2Cc1cccc(Br)c1 | 40% (active) |
| CCCN(CCC)CCNC(=O)c1ccc2c(c1)NC(=O)C(CS(=O)(=O)Cc1cccc(Br)c1)N2 (stereo not drawn) | 0.677% |
| CSc1ccc(CCNC(=O)c2ccc3c(c2)nc2n3CCOC2)cc1 | 8.52% |

| SMILES | potentiation |
| --- | --- |
| Cc1cc(C)cc(-n2c(SCC(=O)NCC3CCCO3)nc3c([nH]c4ccccc43)c2=O)c1 (stereo not drawn) | -6.86% |
| CC(=O)Nc1cccc(C(=O)OCC(=O)Nc2nnc(-c3ccccc3)o2)c1 | 4.87% |
| CC(C)c1c(C(=O)N/N=C/c2ccc(-c3ccccc3)cc2)nnn1-c1nonc1N | 4.04% |
| COc1ccc(CNC(=O)COC(=O)/C=C/c2ccc(S(=O)(=O)N3CCOCC3)cc2)cc1 | 33.3% (active) |
| O=C(CC12CC3CC(CC(C3)C1)C2)Nc1ccc2c(c1)COC2=O | -3.01% |
| COc1cn(CC(=O)Nc2cccc(C)c2C)c(CN2CCCCC2)cc1=O | -2.25% |
| CN1C/C(=C/c2cccs2)C(=O)/C(=C\c2cccs2)C1 | 41.9% (active) |
| COC(=O)COc1ccc(S(=O)(=O)N2CCOCC2)cc1 | -3.49% |
| Cc1cccc(Cn2c(=O)n(CCC(=O)NCCc3ccc(Cl)cc3)c(=O)c3sccc32)c1 | 13% |
| O=C(Nc1ccc(-c2nnc(-c3ccccc3)o2)cc1)C1CCCO1 (stereo not drawn) | 15.5% |
| COc1ccc(NC(C)=O)cc1NC(=O)CN1CCN(C2c3ccccc3-c3ccccc32)CC1 | 30.8% (active) |
| Cc1cc(C)c2oc(-c3cccc(NC(=O)c4cccc(F)c4)c3C)nc2c1 | -6.15% |
| COc1ccc(Cl)cc1-n1c(C)cc(C(=O)OCC(=O)N2CC(=O)Nc3ccccc32)c1C | -19.1% |
| CCOc1ccc(CCNC(=O)c2csc3c2CCCCC3)cc1 | -0.665% |
| CCOC(=O)c1c(C)[nH]c(C)c1S(=O)(=O)N1CCC(C(=O)Nc2ccc(C)c(Cl)c2)CC1 | 1.42% |
| COc1ccccc1N1CCN(C(=O)c2cc(-c3ccc(Cl)c(Cl)c3)on2)CC1 | 69.4% (active) |
| O=C(COC(=O)c1ccc(NS(=O)(=O)c2cccs2)cc1O)Nc1ccc(F)cc1 | 35.7% (active) |
| CC(C)(C)NS(=O)(=O)c1ccc(NC(=O)C2CCCO2)cc1 (stereo not drawn) | 5.45% |
| COc1ccc(CCNC(=O)c2cc(=O)c3c(C)cc(C)cc3o2)cc1OC | -14.8% |
| O=C(COC(=O)/C=C/c1ccc(S(=O)(=O)N2CCCCCC2)cc1)NCc1ccccc1Cl | -11.9% |
| CC(C)(C)c1ccc(C(=O)NCC(c2ccco2)S(=O)(=O)c2ccc(F)cc2)cc1 (stereo not drawn) | 2.19% |
| Cc1nnc(NCc2ccccc2)c2c1nnn2Cc1ccc(F)cc1 | -11.5% |
| CCOC(=O)N1CCC(c2cc(=O)n(-c3ccccc3)[nH]2)CC1 | 49.5% (active) |
| CC(=O)Nc1ccc(S(=O)(=O)Nc2cccc(NC(=O)C(C)(C)C)c2)cc1 | 0.479% |

| SMILES | potentiation |
| --- | --- |
| CCCCOc1ccc(CN2C(=O)C(=O)c3cc(Br)cc(C)c32)cc1OC | 21.8% |
| O=C(COC(=O)c1ccc(O)cc1O)NNC(=O)c1cccs1 | -6.83% |
| CCc1cc2c(=O)n(-c3ccccc3)c(SCC(=O)O)nc2s1 | -3.23% |
| Cc1ccc(SCc2cc(=O)[nH]c(N3CCCCC3)n2)cc1 | -9.08% |
| Nc1ncc(S(=O)(=O)Nc2ccc(OC(F)(F)F)cc2)cn1 | -3.21% |
| COc1ccccc1N1CCN(c2ncnc3onc(-c4ccc(F)cc4)c23)CC1 | -4.24% |
| CCOc1ccc(NC(=O)CC2C(=O)N(c3cccc(OC)c3)C(=O)N2C2CCCCC2)cc1 (stereo not drawn) | 2.76% |
| Cc1cccc(OCCCC(=O)Nc2ccc(S(=O)(=O)N3CCCC3)cc2)c1 | 9.5% |
| COc1cc(Cl)ccc1Nc1ncc(C(=O)N2CCN(c3ccccc3OC)CC2)c2ccccc12 | -3.04% |
| CCOC(=O)c1ccc(NC(=O)CCS(=O)(=O)c2ccc3c(c2)oc(=O)n3C)cc1 | -4.33% |
| CCOc1ccc(S(=O)(=O)Nc2ccc(C(=O)NCCCN3CCCC3=O)cc2)cc1 | 11.5% |
| CCN(c1ccccc1)S(=O)(=O)c1cc(C(=O)NCc2ccccn2)ccc1C | -2.26% |
| CCOc1ccc(C(=O)NCCCN2CCCC2=O)cc1 | 30.7% (active) |
| CCOC(=O)N1CCc2c(sc(NCc3cccc(F)c3)c2C(=O)Nc2ccccc2OCC)C1 | -0.26% |
| O=C(Nc1cccc(-c2nnc(-c3ccccc3)o2)c1)C1CCCO1 (stereo not drawn) | 34% (active) |
| Nc1nonc1-n1nnc(C(=O)N/N=C/C2CCCCC2)c1-c1ccccc1 | 38.6% (active) |
| Cc1ccccc1-c1nc(SCC(=O)N(C)c2ccccc2)c2c(=O)n(C)c(=O)n(C)c2n1 | -12.5% |
| Cc1cn(C)c(CC(=O)NCc2ccccc2)c1C(=O)O | 5.5% |
| Cc1ccc(NC(=O)Cc2ccc(NC(=O)N3CCCCc4ccccc43)cc2)cc1 | -2.54% |
| CCOC(=O)C1CCN(Cc2nnc(-c3cccc(Br)c3)o2)CC1 | -5.55% |
| Cc1c(NC(=O)CSc2cccc3cccnc23)c(=O)n(-c2ccccc2)n1C | 13.1% |
| COc1ccccc1NC(=O)c1oc2ccccc2c1NC(=O)COc1ccccc1OC | -6.56% |
| Cn1nnnc1SCCNCc1ccc(Cl)c(Cl)c1 | -14.4% |
| COCc1c(C(=O)N/N=C/C2CC=CCC2)nnn1-c1nonc1N (stereo not drawn) | 5.51% |

| SMILES | potentiation |
| --- | --- |
| CN(C)CCCn1c(-c2ccc(Cl)cc2)csc1=Nc1ccccc1 | -16.7% |
| Cc1cccc(C(CC(=O)NCC2(c3ccccc3)CCCC2)c2ccccc2)c1O (stereo not drawn) | 8.89% |
| CCn1c(CN2CCC(C)CC2)nc2cc(NC(=O)c3ccccc3[N+](=O)[O-])ccc21 | -38.3% |
| COc1ccccc1NC(=O)C1=C(C)Nc2ncnn2C1c1sccc1C (stereo not drawn) | 14.1% |
| NC(=O)c1sc2nc3c(c(-c4ccccc4)c2c1N)CCC3 | 37.2% (active) |
| COC(=O)c1cnc(N2CCN(c3ccccc3OC)CC2)c2ccccc12 | 3.09% |
| Cc1ccc(N2CCN(C(=O)CCc3c(C)nc4c(c3C)c(=O)n(C)c(=O)n4C)CC2)c(C)c1 | -0.454% |
| CN(c1ccc(C(=O)NCc2ccccn2)cc1)S(C)(=O)=O | 42.4% (active) |
| O=C(NCc1cccc(Cl)c1)C1CCC(=O)N(C2CC2)C1 (stereo not drawn) | -9.09% |
| CCOC(=O)c1ccc(NC(=O)c2csc3c2CCCCC3)cc1 | 1.32% |
| O=C(Nc1c(-c2ccc(F)cc2)nc2ccccn12)c1cccc(F)c1 | 12.9% |
| CC(=O)NS(=O)(=O)c1ccc(NC(=S)NC(=O)C(C)(C)C)cc1 | 33.2% (active) |
| Cc1cccc(NC(c2cccc(F)c2)c2ccc3ccc(C)nc3c2O)n1 (stereo not drawn) | 0.98% |
| COc1ccc(S(=O)(=O)c2cn(C)c3cc(N4CCCCC4)c(F)cc3c2=O)cc1 | -4.51% |
| Cc1nc2ccccc2n1CC(=O)N/N=C/c1cccs1 | 0.665% |
| COc1ccc(C)cc1NC(=O)COCc1cc(-c2cccs2)on1 | 3.43% |
| Cc1ccc(NC(=O)CSc2nnc3[nH]c(=O)cc(C)n23)cc1Cl | -5% |
| Cc1ccc(NC(=O)c2nc(S(=O)(=O)Cc3cccc(C)c3)ncc2Cl)cc1 | -4.73% |
| Cc1c(NC(=O)CSc2nnnn2-c2ccc(C(=O)O)cc2)c(=O)n(-c2ccccc2)n1C | -3.5% |
| COc1cc(OC)cc(C(=O)Nc2cc3nn(-c4ccccc4)nc3cc2Cl)c1 | 29.9% |
| O=C(NCc1cc(F)cc(C(F)(F)F)c1)C1CCC(=O)N(C2CCCC2)C1 (stereo not drawn) | 39% (active) |
